# Measured values: ChEMBL document CHEMBL4513146, “CO-ADD screening of Karazin Kharkiv National University (Ukraine) compounds”
# Potency and affinity values are given separately.
# System: Klebsiella pneumoniae
# Details: Concentration 32 ug.mL-1;; ASSAY_TEST Inhibition of Bacterial Growth; detection method Absorption (OD600); MEDIA CAMHB; plate type 384well; NBS; CORNING #3640; time 18 hr
row,Structure (SMILES),Inhibition [%]
1,CCCCn1c(=O)c2sccc2n2c(CCC(=O)NC(C)C34CC5CC(CC(C5)C3)C4)nnc12 (stereo not given),12.08
2,O=C(Cn1nc2c(Oc3ccccc3)nccn2c1=O)Nc1ccc(F)cc1Cl,3.51
3,COC(=O)c1ccc(NC(=O)Cn2nc3c(Oc4cccc(OC)c4)nccn3c2=O)cc1,5.51
4,N#CCn1nc2n(Cc3ccc(F)cc3)c(=O)c3ccccc3n2c1=O,3.36
5,O=c1c2nnc(-c3cccc([N+](=O)[O-])c3)n2ccn1-c1ccc(F)cc1,11.79
6,COc1cccc(-n2ccn3c(SCC(=O)c4cc(C)ccc4C)nnc3c2=O)c1,13.22
7,CCCN(C)c1nccn2c(=O)n(CC(=O)Nc3ccc(F)cc3)nc12,16.44
8,COc1cccc(Oc2nccn3c(=O)n(CC(=O)Nc4cc(F)ccc4F)nc23)c1,3.2
9,O=C(Cn1nc2ccc(C(=O)NCc3ccccc3)cn2c1=O)Nc1ccc(Br)cc1,-0.54
10,N#Cc1cccc(NC(=O)Cn2nc3c(Oc4ccccc4)nccn3c2=O)c1,7.41
11,COc1cc(NC(=O)Cn2nc3c(N4CCCC4)nccn3c2=O)cc(OC)c1,0.81
12,CC(C)c1nnc2c(SCC(=O)Nc3ccc(C#N)cc3)nc3ccccc3n12,10.23
13,CCOc1ccc(-n2ccn3c(SC(CC)C(=O)Nc4ccc(C(C)C)cc4)nnc3c2=O)cc1 (stereo not given),9.42
14,CC(C)CCn1c(=O)c2ccc(C(=O)NC3CCCC3)cc2n2c(=O)n(CC#N)nc12,12.37
15,COc1cccc(CN(c2cc(F)cc(F)c2)S(=O)(=O)c2ccc3nnc(C)n3c2)c1,6.42
